SMILES strings stand for the structures. Results filed as inconclusive are left out. For some of these results: Measured potencies and affinities stand elsewhere. Calls of active or inactive are those of the source.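 Rule for the calls, unless noted: active = luciferase signal above three times the same-plate solvent-only control wells; inactive = the rest.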

The values that follow come from PubChem BioAssay.

Assay [1] is described as follows: polyglutamine-triggered caspase-3 activation inhibitors, cell-based (AID 1583). The conditions noted are these: polyglutamine-induced caspase-3 activation, cell assay; stronger effect = higher value;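 tested at 10 µM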.
The nature of assay [2]: suppressors of polyQ aggregation in yeast, 75Q-TubU reporter (AID 1593). To be noted: Yeast 75Q polyglutamine aggregation reporter.
A short description of assay [3]: rescue of polyQ-huntingtin neuronal dysfunction in worms, whole organism, C. elegans mechanosensory neurons, N-terminal huntingtin (AID 1599). To be noted: touch response, stronger effect = higher value.
A short description of assay [4]: inhibitors of mitochondrial cytochrome c release, biochemical, purified mitochondria (AID 1603).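 Note: mouse liver mitochondria challenged with calcium chloride; signal normalized to the plate average as 100%.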 The conditions noted are these: stronger effect = lower value.
Assay [5] can be described thus: inhibitors of polyQ protein aggregation (AID 1604). To be noted: polyglutamine-induced protein aggregation inhibition assay; stronger effect = higher value; tested at 2.5 µM.
A short description of assay [6]: enhancers of glutamate uptake in motor neurons, MN-1 cell line (AID 1612).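 Note: tested at 1 µM final; 0% = mean of DMSO vehicle wells on each plate; positive means more glutamate uptake than control and negative means less.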 To be noted: MN-1 motor neuron cells, stronger effect = higher value.
A short description of assay [7]: reducers of polyQ inclusions in PC12 cells, cell-based, NGF-treated PC12, GFPQ80 (AID 1614).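 Note: lower means fewer inclusions and 0 means no inclusions at all.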 The conditions noted are these: PC12 NGF-treated GFP-polyQ80 inclusion reduction.
The nature of assay [8]: suppressors of polyglutamine aggregation in yeast, 75Q-TubH (AID 1616). To be noted: S. cerevisiae 75Q-TubH polyglutamine aggregation suppression; stronger effect = higher value.
Assay [9] is described as follows: protection against mutant huntingtin cytotoxicity, PC12 cells, LDH release (AID 1610). The conditions noted are these: PC12 mutant huntingtin toxicity, final LDH at 4 uM, stronger effect = lower value. Background: LDH in the medium is a marker of cell lysis.
Assay [10] deals with Mitogen-activated protein kinase 7 (Homo sapiens) (UniProt Q13164). The assay can be described thus: ERK5 transactivation activators in reporter cells, primary screen, cell-based, HTS (AID 1508626).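 Note: luciferase driven by Gal4-ERK5 fusion binding five Gal4 sites before minimal TATA.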 The conditions noted are these: HeLa Gal4-ERK5 transactivation, 18 h, at 5 µM, stronger effect = higher value.
Assay [11] is described as follows: liver-stage malaria parasite growth inhibition, primary screen, cell-based, HepG2, luciferase luminescence, HepG2 viability (AID 624349; in the data active = parasite load remaining mostly below about 12%, no sharp cut-off; inactive = mostly above about 10%;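 note: 100% = mean of DMSO negative control wells on the same plate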). The conditions noted are these: P. berghei liver stage in HepG2, luciferase luminescence, concentration not given here; parasite load remaining: stronger effect = lower value; viability: measured here: HepG2 viability without parasites.

Assay [12] in a line: viability rescue of complex I mutant cybrids, primary screen, cell-based, galactose medium, ATP luminescence (AID 1645843;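 active = z-score of at least 1.8 in each of two replicates, scored against plate mean and spread of sample wells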;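 note: positive z means more ATP and so rescue of galactose-driven cybrid death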). The conditions noted are these: complex I mutant cybrid cells, 72 h, stronger effect = higher value.
Assay [13] in a line: hESC survival regulators, cell-based (AID 493140; call rule not given here;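 note: cells exposed to compounds for four days before counting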). The conditions noted are these: human embryonic stem cell survival screen; stronger effect = higher value.

Sequence of Mitogen-activated protein kinase 7 (Homo sapiens) (Q13164 whole entry, looked up, the tested form may be a part): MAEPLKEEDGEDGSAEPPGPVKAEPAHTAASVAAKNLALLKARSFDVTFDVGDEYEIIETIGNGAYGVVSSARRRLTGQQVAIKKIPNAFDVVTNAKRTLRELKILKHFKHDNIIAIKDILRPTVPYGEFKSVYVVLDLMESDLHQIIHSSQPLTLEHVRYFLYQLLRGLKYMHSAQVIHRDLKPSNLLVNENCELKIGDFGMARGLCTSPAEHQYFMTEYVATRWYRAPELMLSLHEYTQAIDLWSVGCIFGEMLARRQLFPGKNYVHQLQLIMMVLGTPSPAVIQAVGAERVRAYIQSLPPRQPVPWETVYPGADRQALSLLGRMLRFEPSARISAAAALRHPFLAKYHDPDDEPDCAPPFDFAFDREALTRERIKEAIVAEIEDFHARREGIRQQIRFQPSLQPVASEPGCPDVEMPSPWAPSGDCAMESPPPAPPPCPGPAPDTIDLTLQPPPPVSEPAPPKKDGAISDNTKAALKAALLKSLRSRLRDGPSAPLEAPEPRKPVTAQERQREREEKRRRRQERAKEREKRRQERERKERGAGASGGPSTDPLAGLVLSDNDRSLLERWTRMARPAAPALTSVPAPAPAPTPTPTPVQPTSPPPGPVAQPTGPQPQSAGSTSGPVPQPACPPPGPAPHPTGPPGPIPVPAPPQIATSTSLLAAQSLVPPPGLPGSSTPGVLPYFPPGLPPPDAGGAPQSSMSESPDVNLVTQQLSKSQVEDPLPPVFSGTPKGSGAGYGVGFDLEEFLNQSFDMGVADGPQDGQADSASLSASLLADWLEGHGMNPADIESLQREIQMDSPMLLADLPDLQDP

By inhibition is commonly meant the change of the read-out against control, counted positive when it falls. For the compound `COc1ccc2c3c1O[C@H]1[C@@H](O)C=CC4[C@@H](C2)N(C)CC[C@@]341` (some centres undefined), in assay [1], the inhibition was -19%. The compound also came in with a score in assay [2] of 1.17. In assay [3], this compound had a rescue above control of 2.82. For the same compound, in assay [4], the cytochrome c release ratio worked out at 0.92. Further, the inhibition of aggregation in [5] was 61.9%. In addition, in [6], the glutamate uptake change is -22%. In assay [7], this compound gave an inclusion score of 2. The compound further returned an aggregation suppression score in assay [8] of 1.22.
Take `COC12CC[C@@]3(C[C@@H]1C(C)(O)C(C)(C)C)[C@H]1Cc4ccc(O)c5c4[C@@]3(CCN1CC1CC1)[C@H]2O5` (some centres undefined): the inhibition in assay [1] came to 26.4%. Also, the score in assay [2] is 1.52. The compound also returned a rescue above control in assay [3] of 5.39. Also, the cytochrome c release ratio in [4] was found to be 1.25. Further, the inhibition of aggregation in assay [5] was -0.68%. Besides, the normalised LDH release in [9] is 1.01. Besides, the glutamate uptake change in assay [6] was -3.06%. The aggregation suppression score in [8] came out at 1.02.
Regarding `ClC1=C(Cl)C2(Cl)C3C4CC(C5OC45)C3C1(Cl)C2(Cl)Cl` (centres undefined), in assay [1], the inhibition was 8.56%. For the same compound, the score in assay [2] is 0. Besides, the rescue above control in assay [3] stood at 3.84. In addition, the cytochrome c release ratio in [4] stood at 1.81. Further, in assay [5], the inhibition of aggregation was 72.4%. Also, in [6], the glutamate uptake change was -23.9%. In [8], this compound yielded an aggregation suppression score of 0.719.
On to `COC(=O)C1=CO[C@@H](C)[C@@H]2CN3CC[C@@]4(C(=O)Nc5ccccc54)[C@@H]3C[C@H]12`, for which the luciferase signal in assay [10] is 24 AU (inactive).
With `NCCC(O)C(=O)N[C@@H]1C[C@H](N)[C@@H](O[C@H]2O[C@H](CN)[C@@H](O)[C@H](O)[C@H]2N)[C@H](OC2O[C@H](CO)[C@H](O)[C@H]2O)[C@H]1O` (some centres undefined), the inhibition in assay [1] was found to be 5.62%. The score in assay [2] was 1.4. The rescue above control in [3] was determined as 9.62. Further, the cytochrome c release ratio in assay [4] turned out to be 1.37. The inhibition of aggregation in assay [5] amounted to 83.3%. For the same compound, the glutamate uptake change in assay [6] stood at 13.4%. Also, the inclusion score in assay [7] was 2. Further, the aggregation suppression score in [8] was determined as 1.55.
In the case of `C[C@]12CCC3C(CC[C@@H]4C[C@H](O)CC[C@]34C)C1CCC2=O` (some centres undefined), the inhibition in [1] was found to be 61%. The score in assay [2] is 0.81. The rescue above control in assay [3] is -3.82. Also, the cytochrome c release ratio in assay [4] amounted to 0.77. Also, the inhibition of aggregation in [5] turned out to be 91.7%. For the same compound, the glutamate uptake change in assay [6] was -9.61%. Moreover, in assay [8], the aggregation suppression score turned out to be 0.472.
For `CCOC(=O)C1C(OC(=O)c2ccccc2)CC2CCC1N2C` (centres undefined), in assay [1], the inhibition was 4.42%. In addition, the score in assay [2] amounted to 1.01. In [3], the rescue above control was -8. Also, in [4], the cytochrome c release ratio came out at 0.89. Further, the inhibition of aggregation in [5] turned out to be 44.2%. For the same compound, the glutamate uptake change in assay [6] is -24.3%. The inclusion score in assay [7] was found to be 2. In assay [8], this compound gave an aggregation suppression score of 1.45.
In the case of `CN1C(=O)CN=C(c2ccccc2F)c2cc([N+](=O)[O-])ccc21`, the inhibition in assay [1] stood at 9.27%. Also, in assay [2], the score amounted to 0.97. For the same compound, the rescue above control in [3] is -7.57. Also, the cytochrome c release ratio in assay [4] came out at 0.83. Also, the inhibition of aggregation in assay [5] was determined as 22.4%. Also, the glutamate uptake change in assay [6] was -1.18%. Further, in assay [7], the inclusion score came to 2. For the same compound, the aggregation suppression score in assay [8] came to 0.965.
One may read the viability as a per cent measure of how many cells are alive, often set against a control. With `CC[C@H]1C(=O)OC[C@@H]1Cc1cncn1C`, in assay [11], the parasite load remaining was 76.7% (inactive) and the viability was found to be 70.2%. Besides, in assay [10], the luciferase signal was 84 AU (inactive).
In the case of `CN1C(=O)C(O)N=C(c2ccccc2)c2cc(Cl)ccc21` (centres undefined), the inhibition in assay [1] was -6.64%. Further, the score in [2] was 1.21. In assay [3], this compound gave a rescue above control of 0.82. In addition, in assay [4], the cytochrome c release ratio worked out at 0.99. Besides, the inhibition of aggregation in [5] was found to be 8.84%. Further, the glutamate uptake change in [6] was 4.66%. The compound further yielded an inclusion score in assay [7] of 2. Moreover, in assay [8], the aggregation suppression score was 1.05.
Turning to `CC1CC[C@@]2(NC1)OC1CC3C4CC=C5CC(O)CCC5(C)C4CCC3(C)C1[C@@H]2C` (some centres undefined), in assay [1], the inhibition turned out to be 0.23%. In [2], this compound returned a score of 1.05. In addition, the rescue above control in [3] is -8.79. Moreover, the cytochrome c release ratio in assay [4] amounted to 1.04. The inhibition of aggregation in assay [5] came out at 64.7%. The glutamate uptake change in assay [6] was -2.74%. The inclusion score in assay [7] worked out at 2. The same compound gave an aggregation suppression score in assay [8] of 0.556.
Regarding `CCN1CCCC(N2CCN3CCCC3C2)C1` (centres undefined), the z-score in assay [12] was -0.225 (inactive).
`O=c1ccc2cc(O[C@H]3O[C@H](CO)[C@@H](O)[C@H](O)[C@H]3O)c(O)cc2o1`: the inhibition in assay [1] was -25.3%. The same compound registered a score in [2] of 0.99. Further, the rescue above control in assay [3] was -9.34. In [4], the cytochrome c release ratio amounted to 0.66. Further, the inhibition of aggregation in [5] was found to be 56.9%. Further, the glutamate uptake change in assay [6] turned out to be 21.7%. Further, the inclusion score in [7] was found to be 2. The aggregation suppression score in assay [8] is 0.763.
On to `CCC(=O)C(CC(C)N(C)C)(c1ccccc1)c1ccccc1` (centres undefined), for which the inhibition in [1] was -9.47%. This compound also yielded a score in [2] of 1.06. The compound further registered a rescue above control in assay [3] of 0.15. In addition, the cytochrome c release ratio in assay [4] amounted to 0.89. In addition, in [5], the inhibition of aggregation is 21.1%. For the same compound, in assay [6], the glutamate uptake change was found to be 7.77%. Also, in assay [7], the inclusion score was 2. Further, the aggregation suppression score in assay [8] turned out to be 0.899.
Consider `O=c1ccc2cc(O[C@@H]3OC(CO)[C@@H](O)[C@@H](O)C3O)c(O)cc2o1` (some centres undefined), for which, in assay [13], the survival was 4.42 (inactive). The luciferase signal in assay [10] was 48 AU (inactive).
Turning to `CC(N)Cc1ccc2c(c1)OCO2` (centres undefined), in assay [1], the inhibition was -14.9%. Moreover, in assay [2], the score was determined as 1.01. Further, the rescue above control in [3] was -3.14. For the same compound, the cytochrome c release ratio in assay [4] came to 1. In assay [5], the inhibition of aggregation was found to be 21.1%. Besides, in assay [6], the glutamate uptake change is -7.15%. In assay [7], this compound displayed an inclusion score of 2. Further, in [8], the aggregation suppression score is 1.15.
For the compound `CCCCCc1cc(O)c2c(c1)OC(C)(C)C1CCC(C)=CC21` (centres undefined), in assay [1], the inhibition stood at 5.35%. Moreover, the score in assay [2] was -0.54. The rescue above control in assay [3] is -0.11. The cytochrome c release ratio in assay [4] amounted to 2.94. Also, the inhibition of aggregation in [5] turned out to be 34.7%. Besides, in assay [9], the normalised LDH release amounted to 0.893. Besides, the glutamate uptake change in assay [6] was -3.83%. The compound further came in with an aggregation suppression score in [8] of 0.291.
